This is a sample that favours compounds with a hit; in the whole collection about 1.6% have one here.
KCNQ2 enhance = potentiators of rat KCNQ2 potassium channel; CHO-K1 KCNQ2, FluxOR thallium flux fluorescence; active compounds read high; B-score at 10 µM; 0.54% of 310,000 active; AID 2239, 2010;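 active = fluorescence ratio B-score at least 3 SD of library B-scores, with initial fluorescence B-score within 3 of them, cut at about 5.3 in these data; same plate scores as AID 2156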;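 also: B-score of peak minus minimum over baseline fluorescence ratio after K+ and Tl+ stimulus; positive B-score means potentiation of KCNQ2 with more thallium influx and brighter signal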
KCNQ2 inh = rat KCNQ2 potassium channel inhibitors, primary screen, cell-based, CHO-K1, FluxOR thallium flux, B-score. Potassium voltage-gated channel subfamily KQT member 2 (Rattus norvegicus), O88943. 20 min; active compounds read low. B-score at 10 µM. 1.1% of 310,000 active;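 active = fluorescence ratio B-score at most minus 3 library SDs, with starting brightness B-score within 2 library SDs, cut at about -5.5 in these data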
Kir21 conf inh = mouse Kir2.1 channel blockers, retest, confirmation, cell-based, FluxOR thallium flux, duplicate. shares compounds with KCNQ2 enhance. 41% of 2,300 active. Kir2.1-expressing cells, FluxOR thallium flux fluorescence; active compounds read low. Tl flux remaining, % of negative control (active compounds read low), % at 10 µM;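 active = Primary-screen hit whose thallium flux fell at least 3 control SD below untreated wells in both duplicates, with normal baseline fluorescence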
HEK293 ctr = alters thallium flux in parental HEK293 cells, Kir2.1 counter-screen; 19% of 2,300 active; FluxOR thallium flux fluorescence; 0% = unstimulated blank wells; shares compounds with KCNQ2 enhance; AID 2105; FluxOR signal as % of negative control (100 = no effect), % at 10 µM;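 active = dye signal at least 3 control SD above or below untreated wells in both duplicates, raw fluorescence within 3, either direction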;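 also: percent is based on the flux ratio of peak minus minimum fluorescence over baseline F0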
CHO-K1 Tl ctr = nonspecific thallium flux increase in parental CHO-K1, confirmation, counter-screen for KCNQ2 potentiator project, cell-based, FluxOR thallium flux, duplicate; shares compounds with KCNQ2 enhance; parental CHO-K1 cells, FluxOR thallium flux fluorescence; zero = vehicle mean+3SD, 100% = vehicle-minus-blank window; activity increase over 3SD of controls, % at 10 µM; 43% of 1,200 active;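 active = signal rise of at least 3 SD above the untreated control mean, in both duplicate wells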;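 also: counter screen of KCNQ2 potentiator hits so any rise reflects channel-independent effects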
KCNQ1 sel pot = human KCNQ1 channel potentiation off-target, confirmation, selectivity assay for KCNQ2 potentiator project, cell-based, CHO, FluxOR thallium flux | shares compounds with KCNQ2 enhance | CHO KCNQ1 stable, FluxOR thallium flux fluorescence; beyond 3SD, as % of vehicle-control signal | activation over 3SD threshold, % at 10 µM | 28% of 1,200 active | AID 2283, 2010;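 active = fluorescence ratio rise of at least 3 SD of vehicle wells above their mean, in both replicate wells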
KCNQ2 pot confirm = rat KCNQ2 channel potentiators, confirmation, cell-based, CHO, FluxOR thallium flux, duplicate. shares compounds with KCNQ2 enhance. CHO-KCNQ2 cells, FluxOR thallium flux fluorescence. potentiation, less the hit threshold, % at 10 µM. 68% of 1,200 active. AID 2287, 2010;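 active = fluorescence ratio rising 3 SD or more over the vehicle control mean in both replicates, plus primary screen hit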;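 also: peak minus minimum thallium fluorescence divided by baseline after K/Tl stimulus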
Kir2-1 sel = mouse Kir2.1 channel activation off-target, confirmation, selectivity assay for KCNQ2 potentiator project, cell-based, HEK293, FluxOR thallium flux. shares compounds with KCNQ2 enhance. HEK293 Kir2.1, FluxOR thallium flux fluorescence. activity over 3SD threshold, % at 10 µM. 2% of 1,200 active;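 active = fluorescence ratio rise of at least 3 SD above the vehicle-control mean, seen in both replicates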
KCNQ2 W236L MoA = potentiators of retigabine-insensitive KCNQ2 W236L, mechanism study for KCNQ2 potentiator project, cell-based, rat KCNQ2 W236L, CHO, automated patch clamp; 10% of 940 active; automated patch clamp current; AID 2558, 2010; current increase over 3SD of negative controls (%), active compounds read high, % at 25 µM; shares compounds with KCNQ2 enhance;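 active = current increase at least 3 SD of the untreated controls above them in both duplicate recordings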
Large screens that a line does not name were inactive (follow-up assays come after a bar, where shown).

O=c1c(Cl)c(Cl)cnn1Cc1nnc(-c2ccccc2Br)o1	KCNQ2 enhance 5.48 | Kir21 conf inh inactive | HEK293 ctr inactive | CHO-K1 Tl ctr 40.8 | KCNQ1 sel pot inactive | KCNQ2 pot confirm 12.5 | Kir2-1 sel inactive | KCNQ2 W236L MoA inactive
COc1ccc2c(c1)C(=NNc1ccc(C(=O)O)cc1)c1cc(OC)ccc1-2	KCNQ2 enhance 7.5 | Kir21 conf inh inactive | HEK293 ctr inactive | CHO-K1 Tl ctr inactive | KCNQ1 sel pot inactive | KCNQ2 pot confirm inactive | Kir2-1 sel inactive
COc1ccc(CNCCC(c2ccccc2)c2ccc3c(c2)OCO3)cc1 (stereo not given)	none (no result: KCNQ2 enhance)
Cc1ccc(NC(=O)CC(O)(C(F)(F)F)C(F)(F)F)cc1	KCNQ2 enhance 9.7 | Kir21 conf inh inactive | HEK293 ctr inactive | CHO-K1 Tl ctr inactive | KCNQ1 sel pot inactive | KCNQ2 pot confirm 36 | Kir2-1 sel inactive | KCNQ2 W236L MoA 3.0%
Cn1c(C(=O)N2CCCCCC2)cc2c(=O)n(C)c3ccccc3c21	none
Cc1ccc(CNCC(O)(c2ccc(F)cc2)c2ccc(F)cc2)cc1	none (no result: KCNQ2 enhance)
COc1cc(CN2CCN(C(=O)CC(C)C)CC2)c([N+](=O)[O-])cc1OC	none (no result: KCNQ2 enhance)
Cn1c(=O)cc(SCC(=O)NCC2CCCO2)c2ccc(Cl)cc21 (stereo not given)	KCNQ2 enhance 6.18 | Kir21 conf inh inactive | HEK293 ctr inactive | CHO-K1 Tl ctr inactive | KCNQ1 sel pot 92.0 | KCNQ2 pot confirm inactive | Kir2-1 sel inactive
COc1ccc(CCNC/C=C/c2ccccc2)cc1	none
O=C(NCc1ccccc1Cl)C(=O)c1cn(CC(=O)N2CCOCC2)c2ccccc12	none (no result: KCNQ2 enhance)
NC(=O)c1ccc(Cc2ncc(C(F)(F)F)cc2Cl)s1	none (no result: KCNQ2 enhance)
CC(=O)n1cc(N(C(=O)CCl)c2ccc([N+](=O)[O-])cc2)c2ccccc21	none (no result: KCNQ2 enhance)
CCC(CC)C(=O)N1CC(=O)Nc2ccc(F)cc2C1c1ccc(F)cc1 (stereo not given)	none
CCOc1cc(CNC2CCCC2)cc(Cl)c1OCc1ccccc1	none (no result: KCNQ2 enhance) | Kir21 conf inh 34% | HEK293 ctr 134%
O=C(NNC(=S)Nc1ccccc1C(F)(F)F)C1CC1	none (no result: KCNQ2 enhance)
CCOC(OCC)c1cn(Cc2ccc3c(c2)C(=O)c2ccccc2C3=O)nn1	none
COCCn1c(=S)[nH]c2sc3c(c2c1=O)CCCC3	KCNQ2 enhance 10 | Kir21 conf inh inactive | HEK293 ctr 326% | CHO-K1 Tl ctr inactive | KCNQ1 sel pot 35 | KCNQ2 pot confirm 34 | Kir2-1 sel inactive | KCNQ2 W236L MoA inactive
CCCCCCCCCCOC(=O)Cn1c(COc2ccc(OC)cc2)[n+](C)c2ccccc21	none | Kir21 conf inh inactive | HEK293 ctr inactive

Screening data from PubChem.
